Drawing on ChEMBL document CHEMBL3988442, “University of Dundee, Small-Polar-MMV Screening Library” (2021), this text covers Percent Effect for 40 compounds.

The target of one assay is T1, Aspartate--tRNA(Asp/Asn) ligase (Mycobacterium tuberculosis (strain ATCC 25618 / H37Rv)) (UniProt P9WFW3). Further: in the data most compounds retested in dose-response had high values.
T1 sequence (whole entry): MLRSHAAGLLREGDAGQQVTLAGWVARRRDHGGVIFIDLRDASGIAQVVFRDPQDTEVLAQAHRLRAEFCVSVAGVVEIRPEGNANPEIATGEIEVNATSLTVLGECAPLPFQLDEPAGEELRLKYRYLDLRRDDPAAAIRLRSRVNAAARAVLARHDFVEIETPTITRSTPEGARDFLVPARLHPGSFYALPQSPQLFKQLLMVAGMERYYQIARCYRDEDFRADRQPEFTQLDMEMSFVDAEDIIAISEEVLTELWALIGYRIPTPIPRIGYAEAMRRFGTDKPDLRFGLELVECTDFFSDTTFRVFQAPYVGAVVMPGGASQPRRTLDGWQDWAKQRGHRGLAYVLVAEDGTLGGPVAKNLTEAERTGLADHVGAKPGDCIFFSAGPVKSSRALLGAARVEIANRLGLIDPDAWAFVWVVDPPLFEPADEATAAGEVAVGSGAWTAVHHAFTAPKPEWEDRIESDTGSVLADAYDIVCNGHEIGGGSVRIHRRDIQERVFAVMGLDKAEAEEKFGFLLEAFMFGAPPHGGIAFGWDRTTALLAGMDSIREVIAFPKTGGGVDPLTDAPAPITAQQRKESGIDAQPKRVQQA
Description: Assay for Asp RNA synthetase-1 from Mycobacterium tuberculosis. The assay is classed as functional. On the set-up: scale not given: direction of the effect not stated beside the values. Particulars: 30 µM.
Turning to `CC(=O)NC(C)(C)C(=O)Nc1ncc(Cc2ccc(C)c(F)c2)s1`, the Percent Effect is -1.27%.

For the compound `CCN1CC(C(=O)N2CCC(Oc3ccccc3C)CC2)CC1=O` (stereo not given), the Percent Effect was -1.25%.

Turning to `Cn1cnc2c1CCN(Cc1nc(Cc3ccccc3)no1)C2`, the Percent Effect was -1.94%.

Take `O=C(c1nc(COc2ccc3c(c2)OCO3)no1)N1CCCC1`: the Percent Effect worked out at 6.21%.

For `CC(C)NC(=O)COc1nc(C(C)(C)C)no1`, the Percent Effect worked out at 0.301%.

With `Cc1ccc(N2CCCN(C(=O)CC3CCCO3)CC2)nn1` (stereo not given), the Percent Effect came out at 10.1%.

With `Cc1noc([C@H]2C[C@H]3OCC[C@H]3N(Cc3ccc4c(c3)OCO4)C2)n1`, the Percent Effect was 2.03%.

As for `CCc1csc(C2CCCN(C(=O)C3=NN(CC)C(=O)CC3)C2)n1` (stereo not given), the Percent Effect is -5.86%.

On to `COc1cccc(-n2nnc(C(=O)N3CCNC(=O)C3)c2C)c1`, for which the Percent Effect was -6.06%.

For `CCCN1CCN(C(=O)C(C)n2cc(Br)cn2)CC1` (stereo not given), the Percent Effect is 5.74%.

Regarding `Cc1cc(C2CCCN2Cc2ccn(C)c(=O)c2)no1` (stereo not given), the Percent Effect was -1.63%.

As for `Cc1nc(C)n(CC2CN(CCc3ccncc3)CCO2)n1` (stereo not given), the Percent Effect turned out to be 1.98%.

Consider `CCCc1nnsc1C(=O)NCC1CCN(S(C)(=O)=O)CC1`, for which the Percent Effect is -7.1%.

Consider `c1cnn(CCNCc2nnc(C3CC3)o2)c1`, for which the Percent Effect is -0.343%.

Regarding `Cc1cccc(CN2CCc3c(nc(N4CCCCC4C)[nH]c3=O)C2)n1` (stereo not given), the Percent Effect was -1.15%.

With `Cc1ccc(C(CNCc2cnn(C(C)C)c2)N2CCOCC2)s1` (stereo not given), the Percent Effect was -4.07%.

Take `Cn1cnc2c1C(COCC1CC1)CN(Cc1ccsc1)C2` (stereo not given): the Percent Effect was found to be 5.14%.

On to `CCCc1cc(C(=O)N2CCOC(c3nc(-c4cccs4)no3)C2)no1` (stereo not given), for which the Percent Effect was -0.544%.

In the case of `O=C(COc1ccc2c(c1)CCC2)N1CCOCC1c1ncon1` (stereo not given), the Percent Effect is -4.77%.

Take `Cc1noc(C)c1CN1C[C@@H]2COC[C@H](C(=O)N3CCCCO3)[C@@H]2C1`: the Percent Effect was found to be 4.46%.

Consider `CC(=O)N1CCN(CCNS(=O)(=O)c2ccc(C)c(F)c2)CC1`, for which the Percent Effect is -1.95%.

For the compound `CN(C)c1ccc(CCNC(=O)NCc2ccc(N(C)C)nc2)cc1`, the Percent Effect was 2.84%.

Turning to `Cc1cc(CN2CCN(CCOc3cccc(C#N)c3)CC2)no1`, the Percent Effect worked out at 2.73%.

As for `COCc1cccc(CNCc2c(C)nn(C)c2N(C)C)c1`, the Percent Effect is 6.21%.

For the compound `CCNc1cc2c(nn1)CCN(C(=O)c1cccc3c1OCCO3)C2`, the Percent Effect is 7.68%.

Regarding `CC(C(N)=O)N(C)CCCc1cc(-c2ccccc2)no1` (stereo not given), the Percent Effect stood at 4.08%.

For `CCc1nnc2n1CCN(C(=O)c1ccc3nc(C)c(C)nc3c1)C2`, the Percent Effect is -2.42%.

In the case of `c1cncc(COCC2CN(Cc3ccco3)Cc3ccnn3C2)c1` (stereo not given), the Percent Effect is 1.51%.

Consider `Cc1cc(-c2cnc(N3CCNC(=O)C3)nc2-c2cccnc2C)on1`, for which the Percent Effect is -4.46%.

Regarding `CC(=O)N1CCC(CN2CCN(Cc3nccn3C)C(C)C2)CC1` (stereo not given), the Percent Effect was 7.78%.

Turning to `O=C1CCC(C(=O)NCc2nncn2-c2ccccc2)CN1` (stereo not given), the Percent Effect is 3.33%.

Take `Cn1cccc1C(=O)N1CCCN(CCCc2ccccc2)CC1`: the Percent Effect came out at 0.0912%.

For the compound `COc1cccc(-n2nnc(C(=O)N3CCN(C)CC3C)c2C)c1` (stereo not given), the Percent Effect is -2.92%.

For the compound `CCc1cnc(CN2CCCC2c2noc(C3CC3)n2)o1` (stereo not given), the Percent Effect was 2.19%.

As to `Cc1occc1C(=O)N1CCC2(CCC(C(=O)NCC3CC3)O2)CC1` (stereo not given), the Percent Effect is -0.182%.

With `COC[C@]12COC[C@H]1CN(Cc1cc(OC)cc(OC)c1)C2`, the Percent Effect is -1.51%.

Take `CC(C#N)CSc1ccccc1NCC(=O)Nc1ccc(F)cc1` (stereo not given): the Percent Effect came out at 2.19%.

With `CCn1ccnc1CN1CCCN(C(=O)c2cccn2C)CC1`, the Percent Effect was -3.17%.

On to `COc1ccccc1C(=O)NC(C)CC(=O)O` (stereo not given), for which the Percent Effect is -5.28%.

`CCc1ccc(CN2CCC3(CC2)CNC(=O)CO3)o1`: the Percent Effect was -0.662%.

The next assay addresses Shiga toxin 2 (Escherichia coli O157:H7) (UniProt P09385+P09386). Nature of the assay: E. coli 0.157:H7 Shiga Toxin SOP - stx2 screening assay. The assay is classed as functional. The arrangement: scale not given: direction of the effect not stated beside the values. Particulars: 30 µM.
Take `CC(=O)NC(C)(C)C(=O)Nc1ncc(Cc2ccc(C)c(F)c2)s1`: the Percent Effect is -15.4%.

Consider `CCN1CC(C(=O)N2CCC(Oc3ccccc3C)CC2)CC1=O` (stereo not given), for which the Percent Effect was -32.1%.

With `Cn1cnc2c1CCN(Cc1nc(Cc3ccccc3)no1)C2`, the Percent Effect turned out to be 15.1%.

`O=C(c1nc(COc2ccc3c(c2)OCO3)no1)N1CCCC1`: the Percent Effect was -63.7%.

Turning to `CC(C)NC(=O)COc1nc(C(C)(C)C)no1`, the Percent Effect was 2.21%.

For `Cc1ccc(N2CCCN(C(=O)CC3CCCO3)CC2)nn1` (stereo not given), the Percent Effect came to 18.1%.

Consider `Cc1noc([C@H]2C[C@H]3OCC[C@H]3N(Cc3ccc4c(c3)OCO4)C2)n1`, for which the Percent Effect is -3.36%.

With `CCc1csc(C2CCCN(C(=O)C3=NN(CC)C(=O)CC3)C2)n1` (stereo not given), the Percent Effect is -21.6%.

With `COc1cccc(-n2nnc(C(=O)N3CCNC(=O)C3)c2C)c1`, the Percent Effect is -7.95%.

Consider `CCCN1CCN(C(=O)C(C)n2cc(Br)cn2)CC1` (stereo not given), for which the Percent Effect was -31.6%.

On to `Cc1cc(C2CCCN2Cc2ccn(C)c(=O)c2)no1` (stereo not given), for which the Percent Effect came to 8.31%.

Turning to `Cc1nc(C)n(CC2CN(CCc3ccncc3)CCO2)n1` (stereo not given), the Percent Effect was -14.2%.

As to `CCCc1nnsc1C(=O)NCC1CCN(S(C)(=O)=O)CC1`, the Percent Effect is -1.41%.

As to `c1cnn(CCNCc2nnc(C3CC3)o2)c1`, the Percent Effect is -28.3%.

With `Cc1cccc(CN2CCc3c(nc(N4CCCCC4C)[nH]c3=O)C2)n1` (stereo not given), the Percent Effect is 21.7%.

On to `Cc1ccc(C(CNCc2cnn(C(C)C)c2)N2CCOCC2)s1` (stereo not given), for which the Percent Effect is -11%.

Consider `Cn1cnc2c1C(COCC1CC1)CN(Cc1ccsc1)C2` (stereo not given), for which the Percent Effect is -1.62%.

In the case of `CCCc1cc(C(=O)N2CCOC(c3nc(-c4cccs4)no3)C2)no1` (stereo not given), the Percent Effect was -10.2%.

With `O=C(COc1ccc2c(c1)CCC2)N1CCOCC1c1ncon1` (stereo not given), the Percent Effect stood at 22.5%.

Consider `Cc1noc(C)c1CN1C[C@@H]2COC[C@H](C(=O)N3CCCCO3)[C@@H]2C1`, for which the Percent Effect came to 5.31%.

For `CC(=O)N1CCN(CCNS(=O)(=O)c2ccc(C)c(F)c2)CC1`, the Percent Effect amounted to 5.72%.

Consider `CN(C)c1ccc(CCNC(=O)NCc2ccc(N(C)C)nc2)cc1`, for which the Percent Effect came to 5.6%.

`Cc1cc(CN2CCN(CCOc3cccc(C#N)c3)CC2)no1`: the Percent Effect turned out to be 20.5%.

In the case of `COCc1cccc(CNCc2c(C)nn(C)c2N(C)C)c1`, the Percent Effect worked out at 1.1%.

Take `CCNc1cc2c(nn1)CCN(C(=O)c1cccc3c1OCCO3)C2`: the Percent Effect is -25.7%.

As to `CC(C(N)=O)N(C)CCCc1cc(-c2ccccc2)no1` (stereo not given), the Percent Effect turned out to be 15%.

Consider `CCc1nnc2n1CCN(C(=O)c1ccc3nc(C)c(C)nc3c1)C2`, for which the Percent Effect worked out at 7.1%.

With `c1cncc(COCC2CN(Cc3ccco3)Cc3ccnn3C2)c1` (stereo not given), the Percent Effect is -12.8%.

On to `Cc1cc(-c2cnc(N3CCNC(=O)C3)nc2-c2cccnc2C)on1`, for which the Percent Effect was -9.56%.

Take `CC(=O)N1CCC(CN2CCN(Cc3nccn3C)C(C)C2)CC1` (stereo not given): the Percent Effect was 18.6%.

As to `O=C1CCC(C(=O)NCc2nncn2-c2ccccc2)CN1` (stereo not given), the Percent Effect was 4.47%.

For `Cn1cccc1C(=O)N1CCCN(CCCc2ccccc2)CC1`, the Percent Effect is -20.8%.

In the case of `COc1cccc(-n2nnc(C(=O)N3CCN(C)CC3C)c2C)c1` (stereo not given), the Percent Effect is -48.2%.

For the compound `CCc1cnc(CN2CCCC2c2noc(C3CC3)n2)o1` (stereo not given), the Percent Effect is 19.7%.

For `Cc1occc1C(=O)N1CCC2(CCC(C(=O)NCC3CC3)O2)CC1` (stereo not given), the Percent Effect was -6.83%.

Regarding `COC[C@]12COC[C@H]1CN(Cc1cc(OC)cc(OC)c1)C2`, the Percent Effect was -6.3%.

Take `CC(C#N)CSc1ccccc1NCC(=O)Nc1ccc(F)cc1` (stereo not given): the Percent Effect was -7.42%.

With `CCn1ccnc1CN1CCCN(C(=O)c2cccn2C)CC1`, the Percent Effect is 5.64%.

As to `COc1ccccc1C(=O)NC(C)CC(=O)O` (stereo not given), the Percent Effect is -19.9%.

Regarding `CCc1ccc(CN2CCC3(CC2)CNC(=O)CO3)o1`, the Percent Effect is -2.48%.
